Most compounds without a hit are left out; they make up all but 2.4% or so of the library.
D2 PAM-1 = positive allosteric modulators of human D2 dopamine receptor; AID 624464; potentiation, % (no concentration beside the values); P14416; DiscoveRx D2 beta-arrestin cells, luminescence, 90 min; 100% = 57 uM dopamine signal; 360,000 compounds, 0.23% hits; in the data active means potentiation above about 50%; inconclusive means mostly about 30% to 49%
Target sequence (P14416 whole entry, looked up): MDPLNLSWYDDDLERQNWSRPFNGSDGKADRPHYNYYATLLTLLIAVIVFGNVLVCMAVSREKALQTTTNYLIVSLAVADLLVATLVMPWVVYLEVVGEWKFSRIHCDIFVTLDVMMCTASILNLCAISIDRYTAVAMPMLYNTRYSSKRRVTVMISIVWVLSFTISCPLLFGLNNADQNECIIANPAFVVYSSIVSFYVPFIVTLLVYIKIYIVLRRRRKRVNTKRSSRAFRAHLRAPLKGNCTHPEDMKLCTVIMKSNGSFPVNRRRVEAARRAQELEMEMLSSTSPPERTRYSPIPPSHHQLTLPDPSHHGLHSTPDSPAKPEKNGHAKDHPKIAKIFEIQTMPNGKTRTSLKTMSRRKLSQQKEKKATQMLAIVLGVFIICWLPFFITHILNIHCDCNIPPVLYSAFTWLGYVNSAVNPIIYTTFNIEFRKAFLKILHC
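PathHunter D2 cells, attached overnight at 37 deg C, received compound in DMSO plus dopamine at EC20 (50 nM final) for 90 min at 37 deg C. Beta-arrestin recruitment was read as luminescence after 1 h with detection reagent at ambient temperature.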
D2 ag-1 = activates the human D2 dopamine receptor. P14416. DiscoveRx PathHunter D2 beta-arrestin, luminescence, 90 min; 100% = 57 uM dopamine signal. activation, % (test concentration not listed). 360,000 compounds, 0.084% hits; in the data active means activation above about 40%; inconclusive means between about 15% and that limit
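Agonist mode: compounds alone added to overnight-plated D2 PathHunter cells for 90 min at 37 C, with 57 uM final dopamine (EC100) defining full response. Beta-arrestin recruitment detected by chemiluminescent reagent, read after 1 h at ambient temperature.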
D2 PAM-2 = positive allosteric modulators of human D2 dopamine receptor. HEK293 T-REx D2, calcium flux, EC20 dopamine potentiation. P14416. potentiation, % at 10 µM. 340,000 compounds, 0.34% hits;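 active means potentiation over 3 SD above the plate norm, cut at about 30% in these data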; further: 0% is about no effect
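Potentiation of an EC20 dopamine calcium response measured kinetically over 180 s, after a preceding 180 s compound-only read flagging agonists. Cells: inducible Hek293 Trex D2 line, 4000/well, cultured overnight at 30 C before dye loading.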
D2 ag-2 = agonists of human D2 dopamine receptor. 340,000 compounds, 0.53% hits. activation, % at 2 µM. HEK293 T-REx D2 cells, calcium flux agonist mode;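 active means activation over 3 SD above normal in the single-dose calcium agonist read, cut at about 30% in these data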; further: 0% is about no effect
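Tetracycline-induced HEK293 Trex cells with D2 receptor force-coupled to calcium signaling, plated overnight at 30 C and loaded with no-wash calcium dye. Calcium flux read kinetically for 180 s after compound addition; responses flag agonists.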
D2 antagonist = antagonizes the human D2 dopamine receptor. HEK293 TREx D2 cells, calcium flux, dopamine EC80. P14416. 340,000 compounds, 2% hits. inhibition, % at 10 µM; in the data active means inhibition above about 30%; inactive means below that, where a call was filed; further: 0% is about no effect
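Antagonism is scored as inhibition of an EC80 dopamine-evoked calcium signal in a force-coupled, tetracycline-inducible HEK293 T-REx D2 line, with compound present 180 s before agonist.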
Numbers without * were called inactive; ? = inconclusive; nt = not tested or not shown.

SMILES	D2 PAM-1	D2 ag-1	D2 PAM-2	D2 ag-2	D2 antagonist
COc1ccc(/C=C(\C#N)C(=O)OC2CCOC2=O)cc1 (stereo not given)	-15	-1	7	0	33*
CC(O)CNc1nc2c(c(=O)n(Cc3ccccc3)c(=O)n2C)n1C (stereo not given)	-7	-4	14	1	-19
CC(NC(=O)/C(C#N)=C/c1ccc(N2CCOCC2)cc1)c1ccccc1 (stereo not given)	-6	-4	32*	5	3
CC1CCN(c2ccc(-c3cccc(NS(=O)(=O)c4ccc(F)cc4F)c3)nn2)CC1	nt	nt	-1	-2	nt
Cc1cccc(-c2c3c(=O)n(C)c(=O)n(C)c3cn2-c2cc(N)c(Cl)cc2Cl)c1	nt	nt	-10	18	nt
O=C(Nc1nc2ccc(S(=O)(=O)N3CCOCC3)cc2s1)c1cccs1	-2	6	14	1	57*
NS(=O)(=O)c1ccc2c(c1)C(=NO)c1cc(S(N)(=O)=O)ccc1-2	-3	8	-6	1	-7
Cn1nnc(NC(=O)CSc2ccc(Cl)cc2)n1	-5	-1	8	0	40*
C=CCc1ccccc1OCC(O)CN1CCN(c2ccccc2OC)CC1 (stereo not given)	-24	1	-27	1	-7
FC(F)(F)c1ccc(N2CCOCC2)c(NC2=NCCCCC2)c1	-2	2	-11	0	-10
CCc1ccccc1NC(=S)NC1CC2CCC(C1)N2Cc1ccc(F)cc1 (stereo not given)	-6	0	-28	1	78*
CCN1CCc2c(sc(NC(=O)Nc3ccc(Cl)c(Cl)c3)c2C(N)=O)C1	-16	7	-13	109*	72*
CC(C)(C)N(NC(=O)c1ccccc1)C(=O)c1ccc(C(=O)N(NC(=O)c2ccccc2)C(C)(C)C)cc1	-26	3	-5	1	33*
Cc1ccc(-c2cc(C(=O)O)c3ccccc3n2)s1	-13	-3	-8	0	34*
O=C(CCc1nnc2n(Cc3ccc(Cl)cc3)c(=O)c3ccccc3n12)N1CCN(c2ccccn2)CC1	-5	5	-2	-1	-19
CC(=O)Nc1ccc(NC(=O)C(C)OC(=O)CCC2CCCC2)cc1 (stereo not given)	6	-3	-3	1	30*
O=C(CSc1nccn1Cc1ccc(F)cc1)Nc1nc2ccccc2s1	nt	nt	-8	1	nt
COc1ccc(C(C)=O)cc1COC(=O)CSC(C)C(=O)Nc1cc(C)on1 (stereo not given)	4	-3	3	0	2
COC(=O)c1cccc(Nc2c(-c3ccc(O)c(OC)c3)nc3nc[nH]n23)c1	nt	nt	1	0	nt
COc1ccc(NC(=O)c2cc(-c3ccco3)on2)cc1	-5	-1	-8	0	-12
CC1=C(C(=O)NCCN2CCN(C)CC2)C2(CCC(C)CC2)OC1=O (stereo not given)	-7	-1	23	0	61*
Cc1cc(=O)[nH]c2nnc(SCCC(C)C)n12	nt	nt	0	1	nt
COc1ccc(C(=O)N(Cc2ccc(C(C)C)cc2)C2CCS(=O)(=O)C2)cc1 (stereo not given)	nt	nt	-10	0	nt
COc1ccc(C(CNC(=O)c2oc3cc(Br)ccc3c2C)N2CCCCC2)cc1 (stereo not given)	-17	-1	-22	0	61*
COCC(=O)N(Cc1nc2sc(C)c(C)c2c(=O)[nH]1)C1CCCCC1	-5	-4	12	-2	31*
SMILES	D2 PAM-1	D2 ag-1	D2 PAM-2	D2 ag-2	D2 antagonist
COc1cc2c(cc1OC)C1C/C(=N\O)C(CC(C)C)CN1CC2 (stereo not given)	-41	-1	-20	5	60*
O=C(/C=C/c1cccc(F)c1)NC1CCN(Cc2ccccc2)CC1	-18	-3	-25	-1	56*
C=CCNC(=O)CSc1nnc(-c2cccc(S(=O)(=O)N3CCOCC3)c2)o1	-5	-2	nt	nt	nt
Cc1ccccc1-n1c(SCC(=O)c2ccccc2)nnc1-c1ccc(F)cc1	nt	nt	16	1	nt
COc1ccc(-c2csc(NC(=O)CN3C(=O)NC4(CCCC4)C3=O)n2)cc1	2	1	-14	0	38*
CCc1cc2ccc(OC)cc2nc1SCC(=O)NNC(C)=O	-4	-6	-2	-3	57*
COc1cccc(CNCCSc2nnnn2C)c1OCc1ccc(Cl)cc1	nt	nt	-1	0	nt
CCN1CCc2c(sc(NC(=O)c3ccc(S(=O)(=O)N(CCOC)CCOC)cc3)c2C(N)=O)C1	nt	nt	-4	0	nt
C=CCSc1nc2c(N)ncnc2n1C1OC(CO)C(O)C1O (stereo not given)	-4	-5	nt	nt	nt
CCOc1ccc(N=C2NC(=O)C(CC(=O)Nc3ccccc3)S2)cc1 (stereo not given)	1	-5	39*	-1	-2
Nc1cccc(C(=O)OCC(=O)Nc2cccc3c2C(=O)c2ccccc2C3=O)c1	60*	?	0	1	-2
CCOC(=O)C1CCN(Cc2ccc(C(=O)OC)cc2)CC1	-18	2	-24	0	-9
O=c1oc(-c2ccccc2Cl)nc2ccsc12	-13	-10	13	1	31*
CCOC(=O)c1c(C)[nH]c(C(=O)Cn2c(=O)oc3ccccc32)c1C	-27	-1	-10	0	6
CN1CCCN(C(=O)CNC(=O)Cc2ccccc2)CC1	-11	-1	9	1	2
COc1ccc(OC2CCN(C(=O)Nc3ccc(C)cc3)CC2)cc1	-21	-8	-13	1	50*
COc1ccc(OC)c(CC(=O)Nc2ccc3c(c2)c(=O)n(C)n3Cc2cccc(C(F)(F)F)c2)c1	-2	2	nt	nt	nt
COc1cc(F)c(C2=CC(=O)C[C@H](c3ccc(Cl)cc3)C2)cc1F	-11	-5	-7	1	35*
COc1ccc(CCNC(=O)c2cnc3ccc(C)cn3c2=O)cc1	nt	nt	6	0	nt
Cn1nnc(NC(=S)NC(=O)c2cc(Cl)ccc2Cl)n1	-44	-11	-5	-2	31*
CC1=C(C)/C(=N/OC(=O)c2cccc([N+](=O)[O-])c2)C=CC1=O	12	?	6	0	34*
FC(F)(F)c1cccc(OCCN2CCN(Cc3ccccc3)CC2)c1	-44	-2	-20	1	82*
O=C(CCNC(=O)C1CCN(S(=O)(=O)c2ccc(F)cc2)CC1)NCc1ccc(F)cc1	3	4	4	1	33*
COc1cc(Cl)ccc1OCc1cc(C(=O)N2CCN(C)C(=O)[C@@H]2C)no1	4	0	nt	nt	nt
COc1cc(NC(=O)c2cc(-c3ccco3)on2)cc(OC)c1OC	-16	-2	-19	-2	33*
O=C(CSc1nccn1-c1ccc(F)cc1)Nc1ccc2c(c1)OCO2	-8	-4	39*	1	-29
Cc1cc(C(=O)Cn2nc(C(=O)O)c3ccccc3c2=O)c(C)n1-c1ccc(OC(F)F)cc1	0	-4	36*	-1	-14
Cc1nnc(N2C(=O)c3oc4ccccc4c(=O)c3C2c2ccc(F)cc2)s1 (stereo not given)	nt	nt	-6	-1	nt

Source: PubChem BioAssay (National Center for Advancing Translational Sciences (NCATS))
